Measurements: PubChem BioAssay AID1159580 (chemical genetic matrix, 2015)
Where “and” joins values, the source holds several entries; their conditions need not be identical. Equal entries are not always repeated. Screen size: about 5,500 compounds; about 2,000 (36%) were called active. About 18% were inconclusive and are not listed. Rule as the data show it: active = normalized growth mostly below about 0.91 (no sharp cut-off); inconclusive = no clear call, values can overlap the other calls; inactive = mostly above about 0.92. Some of the results follow.

Test: chemical genetic growth profiling, strain panel (AID 1159580);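 also: tested at 20 µM; growth read once vehicle control cultures reached saturation at 30 °C; 1 = growth at the plate median or of vehicle wells; lower values mean less growth of the strain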
Conditions: S. cerevisiae deletion strains, growth OD

Measured: normalized growth

O=C(/C=C/c1ccccc1)c1ccc(O[C@@H]2O[C@H](CO)[C@@H](O)[C@H](O)[C@H]2O)cc1O
inactive: locus YAL021C, strain ccr4, hits give low values 0.97 | locus YAL026C, strain drs2, hits give low values 0.923 | locus YAL030W, strain snc1, hits give low values 0.933 | locus YBR009C, strain hhf1, hits give low values 0.935 | locus YBR021W, strain FUR4, hits give low values 0.883 | locus YBR171W, strain sec66, hits give low values 0.914 | locus YBR229C, strain ROT2, hits give low values 0.922 | locus YBR279W, strain paf1, hits give low values 0.96 | locus YCL011C, strain gbp2, hits give low values 0.938 | locus YCL016C, strain dcc1, hits give low values 0.925 | locus YCL069W, strain vba3, hits give low values 0.96 | locus YCR088W, strain abp1, hits give low values 0.923 | locus YDL005C, strain med2, hits give low values 0.955 | locus YDL035C, strain GPR1, hits give low values 0.926 | locus YDL040C, strain nat1, hits give low values 0.937 | locus YDL074C, strain BRE1, hits give low values 0.861 | locus YDL101C, strain DUN1, hits give low values 0.943 | locus YDR069C, strain doa4, hits give low values 0.974 | locus YDR137W, strain rgp1, hits give low values 0.947 | locus YDR162C, strain NBP2, hits give low values 0.944 | locus YDR195W, strain ref2 1 | locus YDR334W, strain swr1, hits give low values 0.95 | locus YDR335W, strain msn5, hits give low values 0.938 | locus YDR392W, strain spt3, hits give low values 0.787 | locus YEL003W, strain gim4, hits give low values 0.931 | locus YEL037C, strain rad23, hits give low values 0.945 | locus YEL061C, strain CIN8 (second series), hits give low values 0.928 | locus YER015W, strain faa2, hits give low values 0.938 | locus YER111C, strain swi4, hits give low values 0.935 | locus YFR010W, strain ubp6, hits give low values 0.951 | locus YGL078C, strain dbp3, hits give low values 0.948 | locus YGL167C, strain pmr1, hits give low values 0.947 | locus YGL227W, strain vid30, hits give low values 0.932 | locus YGL248W, strain PDE1, hits give low values 0.936 | locus YGR252W, strain gcn5, hits give low values 0.79 | locus YHR013C, strain ard1, hits give low values 0.941 | locus YHR027C, strain rpn1, hits give low values 0.957 | locus YHR030C, strain SLT2, hits give low values 0.922 and 0.953 | locus YHR079C, strain IRE1, hits give low values 0.918 | locus YHR142W, strain chs7, hits give low values 0.882 | locus YIL066C, strain RNR3, hits give low values 0.906 | locus YIL073C, strain SPO22, hits give low values 0.956 | locus YJL092W, strain hpr5, hits give low values 0.926 | locus YJL095W, strain BCK1 (second series), hits give low values 0.944 | locus YJL095W, strain BCK1, hits give low values 0.923 and 0.945 | locus YJL115W, strain asf1, hits give low values 0.941 | locus YJL129C, strain trk1, hits give low values 0.897 | locus YJL154C, strain vps35, hits give low values 0.942 | locus YJL166W, strain qcr8, hits give low values 0.928 | locus YJL187C, strain SWE1 (second series), hits give low values 0.93 | locus YJL187C, strain SWE1, hits give low values 0.95 | locus YJR043C, strain POL32, hits give low values 0.893 | locus YJR066W, strain TOR1, hits give low values 0.857 | locus YJR075W, strain HOC1, hits give low values 0.913 | locus YKL009W, strain mrt4, hits give low values 0.906 | locus YKL160W, strain elf1, hits give low values 0.911 | locus YKL190W, strain CNB1, hits give low values 0.934 | locus YKR026C, strain gcn3, hits give low values 0.933 | locus YKR091W, strain srl3, hits give low values 0.938 | locus YLL041C, strain sdh2, hits give low values 0.937 | locus YLR027C, strain aat2, hits give low values 0.937 | locus YLR039C, strain RIC1, hits give low values 0.918 | locus YLR058C, strain SHM2, hits give low values 0.93 | locus YLR113W, strain HOG1, hits give low values 0.937 | locus YLR221C, strain rsa3, hits give low values 0.934 | locus YLR258W, strain gsy2, hits give low values 0.916 | locus YLR262C, strain YPT6 (second series), hits give low values 0.911 | locus YLR262C, strain YPT6, hits give low values 0.949 | locus YLR320W, strain mms22, hits give low values 0.894 | locus YLR357W, strain rsc2, hits give low values 0.929 | locus YML032C, strain rad52, hits give low values 0.916 | locus YML120C, strain ndi1, hits give low values 0.933 | locus YMR058W, strain fet3, hits give low values 0.931 | locus YMR125W, strain sto1, hits give low values 0.938 | locus YMR205C, strain PFK2, hits give low values 0.922 | locus YMR231W, strain pep5, hits give low values 0.947 | locus YMR307W, strain GAS1, hits give low values 0.692 | locus YNL067W, strain RPL9B, hits give low values 0.945 | locus YNL071W, strain lat1, hits give low values 0.942 | locus YNL183C, strain NPR1, hits give low values 0.911 | locus YNL209W, strain ssb2, hits give low values 0.937 | locus YNL233W, strain BNI4, hits give low values 0.877 | locus YNL248C, strain rpa49, hits give low values 0.896 | locus YNL322C, strain KRE1 (second series), hits give low values 0.921 | locus YNL322C, strain KRE1, hits give low values 0.936 | locus YNR049C, strain mso1, hits give low values 0.919 | locus YNR052C, strain pop2, hits give low values 0.92 | locus YOL006C, strain TOP1, hits give low values 0.879 | locus YOL012C, strain htz1 1.32 | locus YOR001W, strain rrp6, hits give low values 0.953 | locus YOR061W, strain CKA2, hits give low values 0.933 | locus YOR070C, strain gyp1, hits give low values 0.93 | locus YOR080W, strain dia2, hits give low values 0.948 | locus YOR106W, strain vam3, hits give low values 0.9 | locus YOR231W, strain MKK1, hits give low values 0.952 | locus YOR270C, strain vph1, hits give low values 0.925 | locus YOR290C, strain snf2, hits give low values 0.941 | locus YPL051W, strain arl3, hits give low values 0.931 | locus YPL055C, strain LGE1, hits give low values 0.901 | locus YPL240C, strain hsp82, hits give low values 0.932 | locus YPL256C, strain CLN2, hits give low values 0.889
active: locus YBL061C, strain skt5, hits give low values 0.886 | locus YBR023C, strain chs3, hits give low values 0.912 | locus YBR231C, strain swc5, hits give low values 0.899 | locus YCL029C, strain bik1, hits give low values 0.889 | locus YCL061C, strain MRC1, hits give low values 0.919 | locus YDL185W, strain tfp1, hits give low values 0.885 | locus YDL192W, strain arf1, hits give low values 0.829 | locus YDR001C, strain nth1, hits give low values 0.916 | locus YDR101C, strain arx1, hits give low values 0.892 | locus YDR159W, strain sac3, hits give low values 0.855 | locus YDR297W, strain sur2, hits give low values 0.921 | locus YDR318W, strain mcm21, hits give low values 0.892 | locus YDR388W, hits give low values 0.877 | locus YDR502C, strain sam2, hits give low values 0.882 | locus YEL061C, strain CIN8, hits give low values 0.918 | locus YER016W, strain bim1, hits give low values 0.921 | locus YER110C, hits give low values 0.869 | locus YER155C, strain BEM2 (second series), hits give low values 0.853 | locus YER155C, strain BEM2, hits give low values 0.912 | locus YER167W, strain BCK2, hits give low values 0.9 | locus YGL086W, strain mad1, hits give low values 0.885 | locus YGL173C, strain kem1, hits give low values 0.899 | locus YGL240W, strain doc1, hits give low values 0.853 | locus YGL253W, strain hxk2, hits give low values 0.902 | locus YGR135W, strain pre9, hits give low values 0.886 | locus YHR079C, strain IRE1 (second series), hits give low values 0.886 | locus YHR094C, strain hxt1, hits give low values 0.888 | locus YHR129C, strain ARP1, hits give low values 0.91 | locus YHR200W, strain rpn10, hits give low values 0.873 | locus YIL125W, strain kgd1, hits give low values 0.895 | locus YIR030C, strain dcg1, hits give low values 0.881 | locus YJL134W, strain LCB3, hits give low values 0.917 | locus YJL164C, strain tpk1, hits give low values 0.91 | locus YJL168C, strain set2, hits give low values 0.888 | locus YKL068W, hits give low values 0.905 | locus YKL085W, strain MDH1 (second series), hits give low values 0.902 | locus YKL085W, strain MDH1, hits give low values 0.902 | locus YKR001C, strain vps1, hits give low values 0.819 | locus YLL001W, strain dnm1, hits give low values 0.896 | locus YLL026W, hits give low values 0.924 | locus YLR102C, strain apc9, hits give low values 0.891 | locus YLR268W, strain sec22, hits give low values 0.88 | locus YLR330W, strain CHS5, hits give low values 0.904 | locus YLR342W, strain FKS1 (second series), hits give low values 0.767 | locus YLR342W, strain FKS1, hits give low values 0.865 | locus YLR370C, strain arc18, hits give low values 0.91 | locus YLR371W, strain rom2, hits give low values 0.756 | locus YLR384C, strain iki3, hits give low values 0.907 | locus YLR418C, strain cdc73, hits give low values 0.739 | locus YML016C, strain PPZ1, hits give low values 0.909 | locus YML124C, strain tub3, hits give low values 0.897 | locus YMR078C, strain ctf18, hits give low values 0.9 | locus YMR129W, hits give low values 0.91 | locus YMR223W, strain ubp8, hits give low values 0.877 | locus YNL250W, strain rad50, hits give low values 0.892 | locus YNL271C, strain bni1, hits give low values 0.858 | locus YNL298W, strain CLA4, hits give low values 0.884 | locus YNL307C, strain MCK1, hits give low values 0.887 | locus YOL147C, strain pex11, hits give low values 0.903 | locus YOR069W, strain VPS5, hits give low values 0.917 | locus YOR083W, strain WHI5, hits give low values 0.859 | locus YOR136W, strain idh2, hits give low values 0.912 | locus YOR144C, strain elg1, hits give low values 0.886 | locus YOR184W, strain ser1, hits give low values 0.864 | locus YOR265W, strain rbl2, hits give low values 0.926 | locus YOR316C, strain cot1, hits give low values 0.9 | locus YPL078C, strain atp4, hits give low values 0.891 | locus YPL106C, strain sse1, hits give low values 0.811 | locus YPL241C, strain CIN2, hits give low values 0.916 | locus YPR119W, strain clb2, hits give low values 0.885 | locus YPR141C, strain kar3, hits give low values 0.877 | locus YPR163C, strain tif3, hits give low values 0.899 | locus YPR167C, strain met16, hits give low values 0.916 | strain wtn01, hits give low values 0.859
